# Source: PubChem BioAssay (EPA / NIEHS)
# Activity calls are given as the source filed them. Rule for the calls: active = hit-call score of the fitted dose curve at least 0.9, where 1 is the maximum; inactive = score below 0.9.
# Tests used:
# Conditions in all cases: mRNA level, 48 h; actives raise or lower the signal
# [1] = read-out: succinate dehydrogenase complex iron sulfur subunit B (SDHB), SDHB (gene 6390); experiment: LTEA_HepaRG_SDHB: Life Technologies and Expression Analysis (LTEA) Assay for succinate dehydrogenase complex iron sulfur subunit B (SDHB) using HepaRG (AID 2283528)
# Summary of the method: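 HepaRG, 48 h exposure, 8-pt half-log series from 100 uM in 0.5% DMSO, duplicates. Readout: SDHB mRNA by Fluidigm qRT-PCR vs housekeeping genes; bidirectional fit relative to DMSO.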
# [2] = read-out: Signal transducer and activator of transcription 3 (Homo sapiens) (UniProt P40763); experiment: LTEA_HepaRG_STAT3: Life Technologies and Expression Analysis (LTEA) Assay for Signal transducer and activator of transcription (STAT3) using HepaRG (AID 2283529)
# Summary of the method: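 Differentiated human HepaRG cells in serum-free induction medium were exposed in duplicate for 48 h to eight half-log concentrations up to 100 uM in 0.5% DMSO. STAT3 mRNA was quantified by TaqMan qRT-PCR, normalized to ACTB, GAPDH and POLR2A, and fitted bidirectionally against DMSO.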
# [3] = read-out: sulfotransferase 2A1 (SULT2A1), SULT2A1 (gene 6822); experiment: LTEA_HepaRG_SULT2A1: Life Technologies and Expression Analysis (LTEA) Assay for sulfotransferase 2A1 (SULT2A1) using HepaRG (AID 2283531)
# Summary of the method: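 HepaRG, 48 h chemical exposure, 8-pt half-log curve from 100 uM in 0.5% DMSO, duplicates. Readout: TaqMan qRT-PCR of SULT2A1 mRNA, housekeeping-normalized. Bidirectional fit vs DMSO baseline.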
# [4] = read-out: Transforming Growth Factor (TGFA), TGFA (gene 7039); experiment: LTEA_HepaRG_TGFA: Life Technologies and Expression Analysis (LTEA) Assay for Transforming Growth Factor (TGFA) using HepaRG (AID 2283532)
# Summary of the method: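 Differentiated human HepaRG cells, plated 48 h then switched to serum-free induction medium, were exposed in duplicate for 48 h to 8-point half-log series from 100 uM in 0.5% DMSO. TGFA mRNA measured by qRT-PCR, normalized to ACTB/GAPDH/POLR2A, bidirectional fit versus DMSO.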
# [5] = read-out: Transforming Growth Factor (TGFB1), TGFB1 (gene 7040); experiment: LTEA_HepaRG_TGFB1: Life Technologies and Expression Analysis (LTEA) Assay for Transforming Growth Factor (TGFB1) Transporter using HepaRG (AID 2283533)
# Summary of the method: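 qRT-PCR readout of TGFB1 transcript in HepaRG lysates, normalized to three housekeeping genes; gain or loss of signal fitted relative to 0.5% DMSO vehicle. Exposure: 48 h, 8-point curve from 100 uM, duplicate wells.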
# TIMP1, TIMP1 (gene 7076) = experiment: LTEA_HepaRG_TIMP1: Life Technologies and Expression Analysis (LTEA) Assay for TIMP1 using HepaRG (AID 2283534);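 for outcome: TaqMan qRT-PCR signal normalized to ACTB GAPDH and POLR2A housekeeping genes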
# Summary of the method: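 HepaRG, 48 h exposure, 8-pt half-log series from 100 uM in 0.5% DMSO, duplicates; TIMP1 transcript by Fluidigm qRT-PCR, housekeeping-normalized; bidirectional curve fit vs DMSO baseline.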
# [6] = read-out: Tumor necrosis factor receptor 1 (TNFRSF1A), TNFRSF1A (gene 7132); experiment: LTEA_HepaRG_TNFRSF1A: Life Technologies and Expression Analysis (LTEA) Assay for Tumor necrosis factor receptor 1 (TNFRSF1A) using HepaRG (AID 2283535)
# Summary of the method: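 HepaRG, 48 h plating then 48 h chemical exposure, serum-free induction media; 8-pt CRC from 100 uM, half-log, 0.5% DMSO vehicle, duplicates. Readout: TaqMan qRT-PCR (Fluidigm), housekeeping-gene normalized; bidirectional fit vs DMSO.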
# [7] = read-out: Thyroid Hormone Responsive (THRSP), THRSP (gene 7069); experiment: LTEA_HepaRG_THRSP: Life Technologies and Expression Analysis (LTEA) Assay for Thyroid Hormone Responsive (THRSP) using HepaRG (AID 2283536)
# Summary of the method: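 Differentiated human HepaRG cells were exposed in duplicate for 48 h in serum-free induction medium to eight concentrations (top 100 uM, half-log steps, 0.5% DMSO). Expression was quantified by TaqMan qRT-PCR, normalized to ACTB, GAPDH and POLR2A, with bidirectional fitting against DMSO.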
# [8] = read-out: Cellular tumor antigen p53 (Homo sapiens) (UniProt P04637); experiment: LTEA_HepaRG_TP53: Life Technologies and Expression Analysis (LTEA) Assay for Tumor Protein P53 (TP53) using HepaRG (AID 2283537)
# Summary of the method: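 HepaRG, 48 h exposure, top 100 uM, half-log 8-point, 0.5% DMSO vehicle, duplicates. Read: TP53 mRNA by TaqMan qRT-PCR, normalised to ACTB/GAPDH/POLR2A; bidirectional fit vs DMSO.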
# [9] = read-out: solute carrier (SLCO1B1), SLCO1B1 (gene 10599); experiment: LTEA_HepaRG_SLCO1B1: Life Technologies and Expression Analysis (LTEA) Assay for solute carrier (SLCO1B1) using HepaRG (AID 2283530)
# Summary of the method: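 SLCO1B1 transcript read by qRT-PCR (Fluidigm arrays), normalized to three housekeeping genes, after 48 h chemical exposure of HepaRG cells; bidirectional concentration-response fitting versus 0.5% DMSO baseline. Eight-point half-log series, maximum 100 uM.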
# Cellular tumor antigen p53 (Homo sapiens), sequence (P04637 whole entry, looked up): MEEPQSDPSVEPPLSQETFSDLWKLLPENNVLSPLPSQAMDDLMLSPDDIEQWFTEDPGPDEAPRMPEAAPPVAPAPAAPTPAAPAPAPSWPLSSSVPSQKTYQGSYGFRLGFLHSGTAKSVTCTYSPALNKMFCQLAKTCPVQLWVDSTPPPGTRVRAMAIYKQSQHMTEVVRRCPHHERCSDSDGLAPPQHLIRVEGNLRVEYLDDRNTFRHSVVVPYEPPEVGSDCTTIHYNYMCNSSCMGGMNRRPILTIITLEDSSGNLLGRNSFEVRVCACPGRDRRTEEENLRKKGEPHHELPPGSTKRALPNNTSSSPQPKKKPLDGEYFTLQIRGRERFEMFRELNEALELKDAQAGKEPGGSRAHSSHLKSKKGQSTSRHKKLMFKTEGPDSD
# Signal transducer and activator of transcription 3 (Homo sapiens), sequence (P40763 whole entry, looked up): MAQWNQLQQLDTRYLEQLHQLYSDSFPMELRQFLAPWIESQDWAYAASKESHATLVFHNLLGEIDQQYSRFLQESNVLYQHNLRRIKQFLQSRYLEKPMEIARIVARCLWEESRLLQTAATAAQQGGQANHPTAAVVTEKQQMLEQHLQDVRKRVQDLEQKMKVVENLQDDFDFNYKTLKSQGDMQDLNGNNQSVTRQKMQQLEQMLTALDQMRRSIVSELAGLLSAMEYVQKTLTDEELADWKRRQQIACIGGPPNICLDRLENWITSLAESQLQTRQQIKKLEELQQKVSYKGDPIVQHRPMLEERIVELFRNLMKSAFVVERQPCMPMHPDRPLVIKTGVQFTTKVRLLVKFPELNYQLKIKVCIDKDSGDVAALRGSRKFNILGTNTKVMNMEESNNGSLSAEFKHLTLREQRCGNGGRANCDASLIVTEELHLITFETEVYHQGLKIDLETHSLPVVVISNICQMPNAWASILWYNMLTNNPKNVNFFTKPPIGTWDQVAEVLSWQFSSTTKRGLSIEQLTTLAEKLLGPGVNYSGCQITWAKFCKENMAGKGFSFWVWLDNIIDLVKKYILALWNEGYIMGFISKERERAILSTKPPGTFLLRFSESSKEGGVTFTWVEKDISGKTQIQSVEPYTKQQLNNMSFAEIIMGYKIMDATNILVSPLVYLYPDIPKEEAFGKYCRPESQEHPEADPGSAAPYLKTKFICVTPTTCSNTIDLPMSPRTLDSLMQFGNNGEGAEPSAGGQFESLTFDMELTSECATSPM
compound,measurement,setting,value
OC[C@@H](O)[C@@H](O)[C@H](O)[C@H](O)CO,outcome,[1],inactive
same,outcome,[2],inactive
same,outcome,[3],inactive
same,outcome,[4],inactive
same,outcome,[5],inactive
same,outcome,"TIMP1, TIMP1 (gene 7076)",inactive
same,outcome,[6],inactive
same,outcome,[7],inactive
same,outcome,[8],inactive
Nc1ccc2c(c1)C(=O)c1ccccc1C2=O,outcome,[1],inactive
same,outcome,[2],inactive
same,outcome,[3],inactive
same,outcome,[4],inactive
same,outcome,[5],inactive
same,outcome,"TIMP1, TIMP1 (gene 7076)",inactive
same,AC50,[7],6.08 µM (active)
same,AC50,[8],18.2 µM (active)
C1CCC(SSC2CCCCC2)CC1,outcome,[1],inactive
same,outcome,[2],inactive
same,outcome,[3],inactive
same,outcome,[4],inactive
same,outcome,[5],inactive
same,outcome,"TIMP1, TIMP1 (gene 7076)",inactive
same,outcome,[6],inactive
same,outcome,[7],inactive
same,outcome,[8],inactive
NC(=O)Cn1c(=O)cc(CCN2CCN(c3nccc4sccc34)CC2)c2ccc(F)cc21,outcome,[1],inactive
same,outcome,[2],inactive
same,outcome,[3],inactive
same,AC50,[5],39.1 µM (active)
same,outcome,"TIMP1, TIMP1 (gene 7076)",inactive
same,outcome,[6],inactive
same,AC50,[7],50 µM (active)
same,AC50,[8],50 µM (active)
CCCCCCCCCCCC(=O)OC,outcome,[1],inactive
same,outcome,[2],inactive
same,outcome,[3],inactive
same,outcome,[5],inactive
same,outcome,"TIMP1, TIMP1 (gene 7076)",inactive
same,outcome,[6],inactive
same,outcome,[7],inactive
same,outcome,[8],inactive
O=C(OCCCCCOC(=O)c1ccccc1)c1ccccc1,AC50,[2],7.25 µM (active)
same,AC50,[9],1.29 µM (active)
same,outcome,[3],inactive
same,AC50,[4],1.28 µM (active)
same,AC50,[5],3 µM (active)
same,outcome,"TIMP1, TIMP1 (gene 7076)",inactive
same,AC50,[6],1.99 µM (active)
same,outcome,[7],inactive
same,AC50,[8],1.31 µM (active)
CC(CO)OC(C)CO (stereo not given) (tested in a mixture with another compound),outcome,[1],inactive
same,outcome,[2],inactive
same,outcome,[3],inactive
same,outcome,[4],inactive
same,outcome,[5],inactive
same,outcome,"TIMP1, TIMP1 (gene 7076)",inactive
same,outcome,[6],inactive
same,outcome,[7],inactive
same,outcome,[8],inactive
CCCCCCCCCCO,outcome,[1],inactive
same,outcome,[2],inactive
same,outcome,[3],inactive
same,outcome,[4],inactive
same,outcome,[5],inactive
same,AC50,"TIMP1, TIMP1 (gene 7076)",12.2 µM (active)
same,outcome,[6],inactive
same,outcome,[7],inactive
same,outcome,[8],inactive
Cc1nc(C)nc(N2C[C@@H](C)N(c3ccnc([C@@H](C)O)n3)[C@@H](C)C2)n1,outcome,[1],inactive
same,outcome,[2],inactive
same,outcome,[3],inactive
same,outcome,[5],inactive
same,outcome,"TIMP1, TIMP1 (gene 7076)",inactive
same,outcome,[6],inactive
same,outcome,[7],inactive
same,outcome,[8],inactive
COc1ccc(S(=O)(=O)N2C(=O)[C@@](c3ccccc3OC)(N3C[C@H](O)C[C@H]3C(=O)N(C)C)c3cc(Cl)ccc32)c(OC)c1,AC50,[1],12.9 µM (active)
same,AC50,[2],50 µM (active)
same,AC50,[3],50.7 µM (active)
same,AC50,[4],78.7 µM (active)
same,AC50,[5],19.1 µM (active)
same,outcome,"TIMP1, TIMP1 (gene 7076)",inactive
same,outcome,[6],inactive
same,AC50,[7],19.5 µM (active)
same,AC50,[8],22.7 µM (active)
Cc1ccc(C)c(O)c1C,outcome,[1],inactive
same,outcome,[2],inactive
same,outcome,[3],inactive
same,outcome,[5],inactive
same,outcome,"TIMP1, TIMP1 (gene 7076)",inactive
same,outcome,[6],inactive
same,outcome,[7],inactive
same,outcome,[8],inactive
CCOc1ccc2c(c1)C(C)=CC(C)(C)N2,outcome,[1],inactive
same,outcome,[2],inactive
same,outcome,[3],inactive
same,outcome,[5],inactive
same,outcome,"TIMP1, TIMP1 (gene 7076)",inactive
same,outcome,[6],inactive
same,outcome,[7],inactive
same,outcome,[8],inactive
CC(=O)OCCOCCOCCOC(C)=O,outcome,[1],inactive
same,outcome,[2],inactive
same,outcome,[3],inactive
same,outcome,[5],inactive
same,outcome,"TIMP1, TIMP1 (gene 7076)",inactive
same,outcome,[6],inactive
same,outcome,[7],inactive
same,outcome,[8],inactive
O=C(N[C@@H](Cc1ccccc1)[C@@H](O)C(=O)N1C[C@@H](O)[C@@H](O)C1)c1cc2cc(Cl)ccc2[nH]1,outcome,[1],inactive
same,outcome,[2],inactive
same,outcome,[3],inactive
same,outcome,[4],inactive
same,outcome,"TIMP1, TIMP1 (gene 7076)",inactive
same,outcome,[6],inactive
same,AC50,[7],88.6 µM (active)
same,AC50,[8],50 µM (active)
O=C(O)Cc1ccccc1Nc1c(Cl)cccc1Cl,outcome,[1],inactive
same,outcome,[2],inactive
same,outcome,[3],inactive
same,outcome,[5],inactive
same,outcome,"TIMP1, TIMP1 (gene 7076)",inactive
same,outcome,[6],inactive
same,outcome,[7],inactive
same,outcome,[8],inactive
CCCc1cc(=O)[nH]c(=S)[nH]1,outcome,[1],inactive
same,outcome,[2],inactive
same,outcome,[3],inactive
same,outcome,[5],inactive
same,outcome,"TIMP1, TIMP1 (gene 7076)",inactive
same,outcome,[6],inactive
same,outcome,[7],inactive
same,outcome,[8],inactive
O=c1[nH]cc(F)c(=O)[nH]1,outcome,[1],inactive
same,outcome,[2],inactive
same,outcome,[3],inactive
same,outcome,[5],inactive
same,outcome,"TIMP1, TIMP1 (gene 7076)",inactive
same,outcome,[6],inactive
same,AC50,[7],51 µM (active)
same,outcome,[8],inactive
Cc1c(C(=O)O)c(O)cc2c1C(=O)c1c(O)c([C@@H]3O[C@H](CO)[C@@H](O)[C@H](O)[C@H]3O)c(O)c(O)c1C2=O,outcome,[1],inactive
same,outcome,[2],inactive
same,outcome,[3],inactive
same,outcome,[5],inactive
same,outcome,"TIMP1, TIMP1 (gene 7076)",inactive
same,outcome,[6],inactive
same,outcome,[7],inactive
same,outcome,[8],inactive
Oc1ccc2ccccc2c1N=Nc1ccccc1,outcome,[1],inactive
same,AC50,[2],16.2 µM (active)
same,AC50,[3],4.89 µM (active)
same,outcome,[5],inactive
same,AC50,"TIMP1, TIMP1 (gene 7076)",10.1 µM (active)
same,outcome,[6],inactive
same,AC50,[7],2.19 µM (active)
same,outcome,[8],inactive
NCC1(Cc2noc(=O)[nH]2)CCCCC1,outcome,[1],inactive
same,outcome,[2],inactive
same,outcome,[3],inactive
same,outcome,[4],inactive
same,outcome,[5],inactive
same,outcome,"TIMP1, TIMP1 (gene 7076)",inactive
same,outcome,[6],inactive
same,outcome,[7],inactive
same,outcome,[8],inactive
CCCCN(CCCC)CCCC,outcome,[1],inactive
same,outcome,[2],inactive
same,outcome,[3],inactive
same,outcome,[5],inactive
same,outcome,"TIMP1, TIMP1 (gene 7076)",inactive
same,outcome,[6],inactive
same,outcome,[7],inactive
same,outcome,[8],inactive
C=CCOC(=O)c1ccccc1C(=O)OCC=C,outcome,[1],inactive
same,outcome,[2],inactive
same,outcome,[3],inactive
same,outcome,[4],inactive
same,outcome,[5],inactive
same,outcome,"TIMP1, TIMP1 (gene 7076)",inactive
same,outcome,[6],inactive
same,outcome,[7],inactive
same,outcome,[8],inactive
C[Si]1(C)O[Si](C)(C)O[Si](C)(C)O[Si](C)(C)O1,outcome,[1],inactive
same,outcome,[2],inactive
same,outcome,[3],inactive
same,outcome,[5],inactive
same,outcome,"TIMP1, TIMP1 (gene 7076)",inactive
same,outcome,[6],inactive
same,outcome,[7],inactive
same,outcome,[8],inactive
O=[N+]([O-])C(CO)(CO)CO,outcome,[1],inactive
same,outcome,[2],inactive
same,outcome,[3],inactive
same,outcome,[5],inactive
same,outcome,"TIMP1, TIMP1 (gene 7076)",inactive
same,outcome,[6],inactive
same,outcome,[7],inactive
same,outcome,[8],inactive
